Molecules are shown by their SMILES. The campaign covered roughly 1,200 compounds. About 950 (79%) were called active. The set was probably picked from earlier hits. Not all results are given here. Measured potencies and affinities stand elsewhere. Unmarked numbers belong to inactive results.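 Rule for the calls: active = signal rises and fitted curve reaches 40% activity at or below the top valid tested dose, in every replicate test; inconclusive = replicate tests give mixed calls; inactive = the rest, including activity in the opposite direction.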

This note sets out measurements from PubChem BioAssay AID651717 (Broad Institute, 2012).

This test in a line: compounds raising Bmi1 reporter signal – mouse embryonic stem cells, luciferase, cherry-pick, esBAF inhibitor project, dose response (AID 651717).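 Note: luciferase knocked into Bmi1 locus with EF-1a renilla as cell number control; rising ratio signals esBAF inhibition which derepresses Bmi1.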 Conditions: mESC Bmi1-luciferase reporter, firefly/renilla ratio, 24 h, hits give high values; at 35 µM unless noted. In general terms: In a reporter assay the amount or activity of a reporter protein is the signal.
On to `O=C(CCCc1ccccc1)Nc1ccccc1C(F)(F)F`, for which the max activity was 21.6%. For `C[C@@H]1CN([C@@H](C)CO)C(=O)c2cc(NC(=O)Nc3ccc4c(c3)OCO4)ccc2O[C@@H](C)CCCCO[C@H]1CN(C)C(=O)Nc1ccccc1` the value was 33.3%; for `C[C@@H]1CCCCO[C@H](CN(C)C(=O)Nc2ccc(F)cc2)[C@H](C)CN([C@@H](C)CO)C(=O)c2cc(NC(=O)Nc3ccc4c(c3)OCO4)ccc2O1`, 7.08% [at 1 µM]; for `O=S(=O)(c1cccs1)N1CN(Cc2ccc(Cl)cc2)c2nc3ccccc3nc21`, -33.7%. Turning to `COc1ccc(-c2nn(-c3ccccc3)cc2/C=C(\CC(=O)O)c2nc3ccccc3s2)cc1OC`, the max activity is 26.9%. With `C[C@@H]1CCCCO[C@@H](CN(C)S(=O)(=O)c2cn(C)cn2)[C@H](C)CN([C@H](C)CO)C(=O)c2cc(NC(=O)Nc3ccc4c(c3)OCO4)ccc2O1`, the max activity was -9.02% [at 2.1 µM]. For `CN(c1ccc(O)cc1)S(=O)(=O)c1ccc2ccccc2c1` the value was 14.3% [at 8 µM]. Regarding `CCCN(Cc1ccc(C)cc1)C(=O)c1ccc(CNS(=O)(=O)c2ccc(C(C)=O)cc2)cc1`, the max activity was 33.1% [at 16 µM]. Consider `COc1cccc(CN(C(=O)c2cc3ccccc3oc2=O)C2CC2)c1`, for which the max activity is 35% [at 8 µM]. With `O=C1NC[C@H](c2ccccc2)OC(=O)[C@@H](Cc2ccc(F)cc2)C/C=C\C[C@H]1CC(=O)N(CCO)Cc1ccccc1` the figure was 25.5%. On to `COC(=O)c1ccc2c(=O)n(CC3CCCO3)c(SCC(=O)Nc3ccccc3Cl)nc2c1` (centres undefined), for which the max activity was 24.8% [at 8 µM].

Turning to `C[C@@H]1CCCCO[C@@H](CN(C)C(=O)Nc2cccc3ccccc23)[C@H](C)CN([C@H](C)CO)C(=O)c2cc(NC(=O)C3CCCCC3)ccc2O1`, the max activity was 28.2% [at 16 µM]. `COc1ccc(CNC(=O)N(C)C[C@@H]2OCc3ccccc3-c3c(n(C)c4ccccc34)C(=O)N([C@H](C)CO)C[C@@H]2C)cc1`: the max activity was -26.4% [at 30 µM].

Take `COc1ccc(-c2cc(C(=O)N3CCCCCC3)no2)cc1OC`: the max activity was 32.3%. For `CS(=O)(=O)NN1C(=O)c2ccccc2NC1c1cc2ccccc2nc1Cl` (centres undefined) the value was 18.4%; for `COc1ccc(C(=O)O/N=C(\N)c2ccc(OC)c(OC)c2)c(OC)c1`, 34.8%.

As for `O=C(NCC[C@@H]1CC[C@H](NC(=O)Nc2cc(F)ccc2F)[C@H](CO)O1)Nc1ccc(Cl)cc1`, the max activity was 29.7%. With `O=C(NCC[C@@H]1CC[C@@H](NC(=O)Nc2cc(F)ccc2F)[C@H](CO)O1)Nc1ccc(Cl)cc1` the figure was -11.9% [at 16 µM]; with `C[C@@H]1CN([C@H](C)CO)C(=O)c2c(c3ccccc3n2C)-c2ccccc2CO[C@H]1CN(C)C(=O)Nc1ccc2c(c1)OCO2`, -14.5%; with `CC(C)c1ccc(NC(=O)c2ccccc2NC(=O)C2CCCCC2C(=O)O)cc1` (centres undefined), 41%.

For the compound `Cc1cccc(NC2SC(=O)N(c3ccccc3)C2=O)c1` (centres undefined), the max activity is 37.5%.

`O=C(/C=C/NNC(=O)c1ccccc1O)c1ccccc1`: the max activity is 4.98% [at 4.2 µM].

For `CCn1c(CCNC(=O)c2cccs2)nnc1SCC(=O)Nc1nc(-c2ccccc2)cs1`, the max activity was 32.7%. In the case of `C[C@@H]1CCCCO[C@@H](CN(C)C(=O)Nc2ccccc2)[C@@H](C)CN([C@@H](C)CO)C(=O)c2cc(NC(=O)Nc3ccc4c(c3)OCO4)ccc2O1`, the max activity was 13.1% [at 16 µM]. With `C[C@@H]1CCCCO[C@@H](CN(C)C(=O)Nc2cccc3ccccc23)[C@H](C)CN([C@H](C)CO)C(=O)c2cc(NC(=O)Cc3ccccc3)ccc2O1` the figure was -4.4% [at 2.1 µM]; with `Brc1ccc(N=C/C=C/C=C/Nc2ccc(Br)cc2)cc1`, 9.66% [at 4.2 µM]; with `C[C@H](CO)N1C[C@H](C)[C@@H](CN(C)S(=O)(=O)c2cccs2)Oc2c(NC(=O)Nc3ccc4c(c3)OCO4)cccc2C1=O`, -24.2%. For `OC(c1ccccc1)c1ncc(-c2ccccc2F)[nH]1` (centres undefined) the value was -21.5%.

As for `COc1cccc(-c2cnc(C(O)c3ccc(F)cc3)[nH]2)c1` (centres undefined), the max activity is 32% [at 8 µM]. With `CCc1ccc(C(O)c2ncc(-c3cccc(F)c3)[nH]2)cc1` (centres undefined) the figure was -31.3%; with `Cc1ccc(S(=O)(=O)N2CCOCC2)cc1C(=O)Nc1ccc(-c2cn3ccsc3n2)cc1`, -8.19%; with `CC(C)c1ccc(Nc2ncc3c(n2)CCN(C(=O)Nc2ccc(F)c(Cl)c2)C3)cc1`, 20.6%.

As to `N#Cc1cccc(NC(=O)c2cc(C3CCCCN3S(=O)(=O)c3cccc4cccnc34)on2)c1` (centres undefined), the max activity was -16.3%.

Consider `O=C(Nc1ccc(F)c(Cl)c1)c1cc(C2CCCN(S(=O)(=O)c3cccc4cccnc34)C2)on1` (centres undefined), for which the max activity was 29.2% [at 16 µM].

Regarding `COC(=O)c1ccc(-c2ccc(OC)c([C@H]3[C@H]4C=CC[C@@H](C)[C@@H]4C(=O)N3Cc3ccccc3)c2)cc1`, the max activity was -14.1%. For `O=C1C2C(c3cccc(/C=C/c4ccccc4)c3)CC=CC2C(c2ccc3ccccc3c2)N1Cc1ccccc1` (centres undefined) the value was 17.2%; for `CN(C)C(=O)CCc1ccc2c3c([nH]c2c1)[C@]1(CCc2ccccc2)[C@@H](C(=O)N2CCCCC2)C[C@H](CC(=O)NCCC2=CCCCC2)C(=O)N1CC3`, -35% [at 8 µM]. With `C[C@H](CO)N1C[C@H](C)[C@@H](CN(C)C(=O)Nc2ccc3c(c2)OCO3)Oc2ncc(C#CC3(O)CCCC3)cc2C1=O` the figure was -4.31% [at 16 µM]; with `C[C@H](CO)N1C[C@H](C)[C@H](CN(C)C(=O)Nc2ccc3c(c2)OCO3)Oc2c(NS(=O)(=O)c3ccccc3)cccc2C1=O`, -12.7%.

Take `C[C@@H]1CCCCO[C@H](CN(C)S(=O)(=O)c2cn(C)cn2)[C@@H](C)CN([C@@H](C)CO)C(=O)c2cc(NC(=O)Nc3ccc4c(c3)OCO4)ccc2O1`: the max activity was -8.77% [at 8 µM].

As for `C[C@H](CO)N1C[C@H](C)[C@@H](CN(C)S(=O)(=O)c2cn(C)cn2)Oc2c(NC(=O)Nc3ccc4c(c3)OCO4)cccc2C1=O`, the max activity was -22.8%. With `Cc1ccc(S(=O)(=O)N[C@H]2CC[C@@H](CCNC(=O)Nc3ccc(Cl)cc3)O[C@H]2CO)cc1`, the max activity was -11.4%. For `O=C(NCC[C@H]1CC[C@H](NC(=O)Nc2cc(F)ccc2F)[C@H](CO)O1)Nc1ccc(Cl)cc1` the value was 31.4%. With `C[C@H]1CN([C@@H](C)CO)C(=O)c2c(c3ccccc3n2C)-c2ccccc2CO[C@H]1CN(C)C(=O)Nc1ccc2c(c1)OCO2` the figure was -25.1%.

In the case of `Cc1noc(C)c1NC(=O)N(C)C[C@@H]1Oc2ncc(C#CC3CC3)cc2C(=O)N([C@@H](C)CO)C[C@H]1C`, the max activity is 9.7% [at 8 µM]. As to `O=C(Cc1ccc(Cl)cc1)NC1CCCCCC1`, the max activity was 37.5%.

For `CC(C)NC(=O)N(C)C[C@@H]1OCCCC[C@H](C)Oc2ccc(NC(=O)Nc3ccc4c(c3)OCO4)cc2C(=O)N([C@H](C)CO)C[C@@H]1C`, the max activity is 11.4% [at 0.5 µM]. With `CS(=O)(=O)Nc1ccc(C2=NN(S(C)(=O)=O)C(c3cccs3)C2)cc1` (centres undefined) the figure was 36.3% [at 16 µM]; with `COc1ccc(S(=O)(=O)N2Cc3ccccc3CC2C(=O)Nc2ccc3c(c2)OCO3)cc1` (centres undefined), 17% [at 4.2 µM]; with `Cc1nc2cc(C(=O)O)ccc2s1`, 22% [at 16 µM]. As for `CN(C(=O)c1cc2c(s1)-c1ccccc1S(=O)(=O)C2)c1ccccc1`, the max activity is 29.1%. Regarding `N=C1/C(=C/c2ccc(OCc3ccccc3)cc2)C(=O)N=C2SC(CC(=O)N3CCOCC3)=NN12`, the max activity is 23.9%. With `Cc1ccc(COc2ccccc2C(=S)N2CCCC2)cc1` the figure was 28.7%; with `C[C@H]1CN([C@@H](C)CO)C(=O)c2cccc(NC(=O)Nc3ccc(C(F)(F)F)cc3)c2O[C@@H]1CN(C)C`, 14.9% [at 8 µM]; with `C[C@H](CO)N1C[C@H](C)[C@H](CN(C)C(=O)Nc2ccc3c(c2)OCO3)OCc2ccccc2-c2c(n(C)c3ccccc23)C1=O`, -46.6%.

Take `CO[C@@H]1CN(C)C(=O)c2ccc(NC(=O)c3nc4ccccc4s3)cc2OC[C@@H](C)N(Cc2ccncc2)C[C@H]1C`: the max activity was 38.8%.

On to `C[C@@H]1CN([C@@H](C)CO)C(=O)c2cc(NC(=O)Cc3cn(C)c4ccccc34)ccc2O[C@H]1CN(C)C(=O)Nc1ccc2c(c1)OCO2`, for which the max activity is 9.93% [at 8 µM]. Regarding `CO[C@@H]1CN(C)C(=O)c2ccc(NC(=O)c3nc4ccccc4s3)cc2OC[C@@H](C)N(Cc2cncnc2)C[C@H]1C`, the max activity is 21% [at 16 µM].

For the compound `C[C@H](CO)N1C[C@H](C)[C@@H](CN(C)Cc2ccc(-c3ccccc3)cc2)Oc2ccc(NC(=O)CCCCCC(=O)Nc3ccccc3N)cc2CC1=O`, the max activity was 16.8% [at 16 µM]. For `COc1cccc(C(=O)Nc2ccc3c(c2)OC[C@@H](C)N(CCc2ccccc2)C[C@@H](C)[C@H](OC)CN(C)C3=O)c1` the value was 9.35% [at 1 µM]; for `CCCNC(=O)Nc1ccc2c(c1)OC[C@@H](C)N(Cc1ccc(-c3ccccn3)cc1)C[C@@H](C)[C@H](OC)CN(C)C2=O`, -20.1%; for `CO[C@@H]1CN(C)C(=O)c2ccc(NC(=O)c3nc4ccccc4s3)cc2OC[C@@H](C)N(Cc2cccnc2)C[C@H]1C`, 18.5%.

With `CC(C)(C)C(=O)[C@H]1[C@H](c2ccccc2)[C@@]2(N=C(c3ccccc3)OC2=O)C2c3ccccc3C=NN21` (some centres undefined), the max activity was 19% [at 16 µM].

Take `O=C(NCCc1ccc(F)cc1)c1cccc(NC(=O)c2ccccc2)c1`: the max activity is 21.2%. With `CC1CCCN(C(=O)c2ccc(Cl)c(S(=O)(=O)N3CCCCCC3)c2)C1` (centres undefined) the figure was 6.03% [at 4.2 µM]. In the case of `O=C(CNc1ccccc1F)Nc1cccc2ccccc12`, the max activity was -8.82%. For `C[C@H]1CCCCO[C@H](CN(C)S(=O)(=O)c2cn(C)cn2)[C@@H](C)CN([C@@H](C)CO)C(=O)c2cc(NC(=O)Nc3ccc4c(c3)OCO4)ccc2O1` the value was -6.42% [at 0.5 µM]; for `O=C(c1cc(COc2ccc(F)cc2F)on1)N1CC2C[C@@H]3CC1C[C@H](C2)C3`, 35.9% [at 16 µM]. For `C[C@@H]1CN([C@H](C)CO)C(=O)c2cc(NC(=O)Nc3ccc4c(c3)OCO4)ccc2O[C@@H](C)CCCCO[C@@H]1CN(C)S(=O)(=O)c1cn(C)cn1` the value was -6.88% [at 1 µM].
